SMILES strings stand for the structures. The panel holds about 83,000 compounds, 20% with a hit somewhere; the sample as a whole holds those more often.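 Interpretation: 100, growth as untreated; towards 0, rising growth inhibition; 0, no net growth; 0 to -100, cell death. Compounds scoring below 10 were considered active.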 The source made the active and inactive calls.

In the assay the test system is CCRF-CEM leukemia. Kind of assay: NCI-60 one-dose screen, 48 h (100 = growth as untreated, 0 = no growth, -100 = all killed). The conditions noted are these: 10 µM unless noted. How it is done:
Growth inhibition of the CCRF-CEM human tumor cell line is measured as a screen for anti-cancer activity. Cells are grown in 96 well plates and exposed to the test compound for 48 hours. Compounds are tested at a single concentration, which is 10^-5 M for most compounds. The reported endpoint is percent growth (GI% or GIPRCNT), where numbers from 0 - 100% represent growth inhibition, and numbers from -100% - 0 represent cell death. For example, a value of 40 represents 60% growth inhibition. A value of 0 means no net growth occurred over the course of the experiment. A value of -40 indicates 40% of cells at the beginning of the experiment died by the end of the experiment. A value of -100 means all cells are dead at the end of the experiment.
NCI-60 Human Tumor Cell Lines Screen was performed using the standard one-dose NCI protocol, which is described in more detail at https://dtp.cancer.gov/discovery_development/nci-60/default.htm.
Compounds with GIPRCNT values below 10 were considered active. Activity score was based on GIPRCNT using the following formula: […]
Score is 0 for GIPRCNT values of 100 or above, 50 for GIPRCNT values of 0, and 100 for GIPRCNT values of -100.
With `CN1CCN(c2ccc3nc(-c4[nH]ncc4Nc4ncnc5[nH]ccc45)[nH]c3c2)CC1`, the growth is 4.45% (active).
Turning to `COc1cccc(-c2nn(-c3ccccc3)cc2-c2ccnc(NCCNS(=O)(=O)c3ccccc3)c2)c1`, the growth is 12.2% (inactive).
The same measure for `COc1ccc(/C=C/C(=O)NCC(C)O)cc1` (stereo not given): 106% (inactive); for `O=C(O)c1cccc2c1C(=O)N(c1ccc3c(c1)Cc1ccccc1-3)C2=O`: 104% (inactive); for `CCN1CCN(c2nc(C)cc(N(CCCNc3ccnc4cc(Cl)ccc34)Cc3ccco3)n2)CC1`: 42% (inactive).
Consider `O=C(/C=C/c1cccc(O)c1)c1ccccc1O`, for which the growth was 47.1% (inactive).
The result for `N#C/C(=C\c1ccc(-c2cccc(C(F)(F)F)c2)o1)c1nc(-c2ccco2)cs1` reads 93.7% (inactive).
As for `O=C1/C(=C\c2ccc(Br)o2)SC(=S)N1CCc1ccc(O)cc1`, the growth was 21.8% (inactive).
The result for `C=C(C)[C@@H]1CC[C@]2(/C=N/Nc3ccncc3)CC[C@]3(C)[C@H](CC[C@@H]4[C@@]5(C)CCCNC(C)(C)[C@@H]5CC[C@]43C)[C@@H]12` reads 67.1% (inactive).
As for `C=C(C)[C@@H]1CC[C@]2(c3nnc(-c4ccncc4)o3)CC[C@]3(C)[C@H](CC[C@@H]4[C@@]5(C)CCC(=O)NC(C)(C)[C@@H]5CC[C@]43C)[C@@H]12`, the growth was 95% (inactive).
On to `CC(=O)O[C@H]1CC[C@]2(C)[C@H]3CC=C4[C@@H]5[C@H](C)[C@@H](C)CC[C@]5(C(=O)NCCNCCNCCN)CC[C@@]4(C)[C@]3(C)CC[C@H]2C1(C)C`, for which the growth was 62.1% (inactive).
Consider `COc1cc2c(cc1-c1c(C)noc1C)ncc1nc(C3CCCCC3)n([C@@H](C)COC(F)F)c12`, for which the growth was 46.1% (inactive).
Turning to `N=C(N)c1ccc(-c2ccc(-c3cc(F)cc(F)c3)o2)nc1`, the growth was -35.6% (active).
On to `NC(=O)[C@@H]1CC2CCC1C2` (stereo not given in full), for which the growth was 37.4% (inactive).
As to `Cn1cc(-c2csc(-c3c[nH]c4ccc(F)cc34)n2)c2cccnc21`, the growth was 39.7% (inactive).
Consider `Clc1cc(Cl)cc(Nc2ccc3c(OCCCN4CCOCC4)cccc3n2)c1`, for which the growth is 29.5% (inactive).
Take `Cn1cc(-c2csc(-c3cn(CCN)c4ccccc34)n2)c2cccnc21`: the growth is 8.25% (active).
Regarding `COC(=O)CCCCCn1c2ccccc2c2c3c(c4c5ccccc5[nH]c4c21)C(=O)N(O)C3=O`, the growth is 11.4% (inactive).
Regarding `CCCNc1nc(N(C)O)nc(N(C)O)n1`, the growth was 6.78% (active).
Turning to `CN(C)c1ccc(N)c2ccccc12`, the growth was 41.8% (inactive).
Regarding `COc1ccc(C2NC(=O)Nc3ccccc32)c(OC)c1` (stereo not given), the growth was 101% (inactive).
Regarding `Cc1[c-]onc1C.Cc1[c-]onc1C.[Ag].[Ag].[NH-]S(=O)(=O)c1ccc(N=Nc2cc(N=Nc3ccc(S([NH-])(=O)=O)cc3)c3c(NC(=O)C(Cl)Cl)cccc3c2OC(=O)C(Cl)Cl)cc1`, the growth is 11% (inactive).
The same measure for `O=C1CCN2C(=O)Nc3ccccc3C2C1` (stereo not given): 106% (inactive); for `N=C(N)c1ccc(S(N)(=O)=O)cc1`: 107% (inactive).
The same measure for `Cc1ccsc1-c1ccc2c(c1)COC2(CCCN(C)C)c1ccc(F)cc1` (stereo not given): 39% (inactive).
On to `C=C(C)[C@@H]1CC[C@]2(C(=O)NNC(=O)c3cccnc3)CC[C@]3(C)[C@H](CC[C@@H]4[C@@]5(C)CCCNC(C)(C)[C@@H]5CC[C@]43C)[C@@H]12`, for which the growth was 65.6% (inactive).
Consider `COc1cccc(-c2nn(-c3ccccc3)cc2-c2ccnc(NCCCO)c2)c1`, for which the growth was 11.8% (inactive).
As to `CCN1CCN(C(=O)[C@]23CCC(C)(C)C[C@H]2C2=CC[C@@H]4[C@@]5(C)CC/C(=N/O)C(C)(C)[C@@H]5CC[C@@]4(C)[C@]2(C)CC3)CC1`, the growth is 38.3% (inactive).
Turning to `Cn1cc(-c2nc(-c3c[nH]c4ncccc34)cs2)c2cc(Br)ccc21`, the growth was 58.9% (inactive).
As for `CC[C@H](CC[C@@H](C)[C@H]1CC[C@H]2[C@@H]3/C(=C/c4cccnc4)C(=O)C4=CC(=O)CC[C@]4(C)[C@H]3CC[C@]12C)C(C)C`, the growth is 43.4% (inactive).
`COC(=O)[C@]12CC[C@@H](C)[C@H](C)[C@@H]1C1=CC[C@@H]3[C@@]4(C)C[C@@H](O)[C@H](O)[C@@](C)(CO)C4=CC[C@@]3(C)[C@]1(C)CC2`: the growth was -33.6% (active).
In the case of `Cn1cc(-c2nc(-c3cn(C)c4ncccc34)cs2)c2ccccc21`, the growth is 47.1% (inactive).
Take `CC(C)(C)n1cc(-c2ccnc(NCCCNS(=O)(=O)c3ccc(Cl)cc3)c2)c(-c2cccc(F)c2)n1`: the growth is 66.7% (inactive).
Consider `COc1cc2nc(Cl)nc(Nc3cccc(C(=O)/C=C/c4ccc(Cl)cc4)c3)c2cc1OC`, for which the growth is 19.4% (inactive).
In the case of `Cn1nc(-c2ccccc2)c2c(-c3ccccc3)onc2c1=O`, the growth was 20.9% (inactive).
Take `Cc1nn(-c2ccc(Br)cc2)c2nc3[nH]c(=O)[nH]c(=O)c3nc12`: the growth was 118% (inactive).
`CCN1CCN(C(=O)[C@]23CC[C@@H](C)[C@H](C)[C@H]2C2=CC[C@@H]4[C@@]5(C)C/C(=C/c6cccc(OC)c6OC)C(=O)C(C)(C)[C@@H]5CC[C@@]4(C)[C@]2(C)CC3)CC1`: the growth is 30.2% (inactive).
With `C/C(Cc1ccc(Cl)cc1)=C(/c1ccc(Cl)cc1)c1ccc(OCCN2CCCC2)cc1`, the growth was 66% (inactive).
For the compound `COc1cc2ncnc(Nc3ccc(Oc4ccnc(C)c4)c(C)c3)c2cc1NC(=O)CC1CCSS1` (stereo not given), the growth was -30.8% (active).
In the case of `Cc1cc(N2CCOCC2)nc(N(CCCNc2ccnc3cc(Cl)ccc23)Cc2ccco2)n1`, the growth is 30.6% (inactive).

The record behind these values is PubChem BioAssay (NCI).
